Laboratory results reported in article PMC11574364.

How the values were obtained:
Test in all cases: protein domain microarray probed with biotinylated miRNA; Domain array: 20 mM Tris-HCl pH 7.4, 200 mM KCl, 0.2 mM EDTA, 0.05% NP40, 2 ug/ul heparin, overnight 4 C. ORF array: PBS pH 7.0 with RNase inhibitor, 100 ng RNA; high values mean tight binding
Details in all cases: ssRNA
RBM26(1) = target: T1, RBM26(1) (Homo sapiens, UniProt Q5T8P6)
T1 sequence: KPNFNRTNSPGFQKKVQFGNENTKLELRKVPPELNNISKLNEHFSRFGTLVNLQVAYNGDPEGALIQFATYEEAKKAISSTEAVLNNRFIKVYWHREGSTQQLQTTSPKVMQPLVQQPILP

TIA1 = target: T2, TIA1 (Homo sapiens, UniProt P31483)
T2 sequence: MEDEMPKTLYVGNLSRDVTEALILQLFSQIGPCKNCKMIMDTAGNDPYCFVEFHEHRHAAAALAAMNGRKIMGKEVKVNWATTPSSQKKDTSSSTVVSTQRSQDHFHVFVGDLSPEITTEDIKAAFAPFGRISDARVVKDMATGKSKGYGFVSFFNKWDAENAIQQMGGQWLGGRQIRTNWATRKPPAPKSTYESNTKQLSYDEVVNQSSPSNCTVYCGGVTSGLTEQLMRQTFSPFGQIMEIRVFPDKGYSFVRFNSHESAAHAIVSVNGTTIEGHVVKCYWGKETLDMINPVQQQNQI

ADAR(2) = target: T3, ADAR(2) (Homo sapiens, UniProt P55265)
T3 sequence: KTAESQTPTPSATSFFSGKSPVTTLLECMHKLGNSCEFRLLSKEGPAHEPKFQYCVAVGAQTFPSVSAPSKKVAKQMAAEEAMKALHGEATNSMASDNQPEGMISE

TIAL1 = target: T4, TIAL1 (Homo sapiens, UniProt Q01085)
T4 sequence: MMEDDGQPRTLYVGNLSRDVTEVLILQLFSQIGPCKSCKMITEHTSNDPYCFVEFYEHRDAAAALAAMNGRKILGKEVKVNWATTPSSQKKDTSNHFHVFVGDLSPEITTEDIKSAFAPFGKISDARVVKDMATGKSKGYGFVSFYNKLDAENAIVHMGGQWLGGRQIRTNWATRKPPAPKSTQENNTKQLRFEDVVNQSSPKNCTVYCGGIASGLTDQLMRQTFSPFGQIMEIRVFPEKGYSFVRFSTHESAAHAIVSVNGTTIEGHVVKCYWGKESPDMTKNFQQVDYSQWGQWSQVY

RBMY1A1 / RBMY1B = RBMY1A1 / RBMY1B (Homo sapiens, UniProt P0DJD3)
Chain of RBMY1A1 / RBMY1B (P0DJD3 1-110): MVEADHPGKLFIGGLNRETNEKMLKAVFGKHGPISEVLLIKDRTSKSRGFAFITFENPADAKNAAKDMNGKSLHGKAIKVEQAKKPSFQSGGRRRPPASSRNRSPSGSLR

SHARP(1) = target: T5, SHARP(1) (Homo sapiens, UniProt Q96T58)
T5 sequence: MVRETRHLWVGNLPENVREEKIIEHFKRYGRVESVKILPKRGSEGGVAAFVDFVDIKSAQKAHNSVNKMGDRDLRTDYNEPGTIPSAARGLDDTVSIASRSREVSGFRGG

RBMX2 = target: T6, RBMX2 (Homo sapiens, UniProt Q9Y388)
T6 sequence: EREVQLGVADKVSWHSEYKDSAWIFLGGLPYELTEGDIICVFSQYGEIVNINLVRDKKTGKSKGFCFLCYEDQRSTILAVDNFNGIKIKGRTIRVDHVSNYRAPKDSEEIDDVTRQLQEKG

RDM1 = target: T7, RDM1 (Homo sapiens, UniProt Q8NG50)
T7 sequence: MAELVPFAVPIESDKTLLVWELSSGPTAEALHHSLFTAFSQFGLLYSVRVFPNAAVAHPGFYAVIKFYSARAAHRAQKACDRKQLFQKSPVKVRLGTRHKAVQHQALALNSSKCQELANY

SHARP(2-4) = target: T8, SHARP(2-4) (Homo sapiens, UniProt Q96T58)
T8 sequence: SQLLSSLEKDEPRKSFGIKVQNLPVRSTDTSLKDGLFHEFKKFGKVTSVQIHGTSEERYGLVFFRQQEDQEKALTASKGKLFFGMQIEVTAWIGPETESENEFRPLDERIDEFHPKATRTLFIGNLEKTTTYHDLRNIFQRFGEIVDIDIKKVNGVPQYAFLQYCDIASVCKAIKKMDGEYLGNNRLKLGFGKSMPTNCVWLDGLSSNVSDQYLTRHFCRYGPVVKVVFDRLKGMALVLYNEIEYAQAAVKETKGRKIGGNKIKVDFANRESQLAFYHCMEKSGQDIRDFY

SRSF10 = SRSF10 (Homo sapiens, UniProt O75494)
Chain of SRSF10 (O75494 1-120): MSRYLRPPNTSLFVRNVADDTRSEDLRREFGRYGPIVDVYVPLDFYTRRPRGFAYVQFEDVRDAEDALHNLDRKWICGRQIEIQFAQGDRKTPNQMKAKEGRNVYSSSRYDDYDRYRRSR

PPRC1 = target: T9, PPRC1 (Homo sapiens, UniProt Q5VV67)
T9 sequence: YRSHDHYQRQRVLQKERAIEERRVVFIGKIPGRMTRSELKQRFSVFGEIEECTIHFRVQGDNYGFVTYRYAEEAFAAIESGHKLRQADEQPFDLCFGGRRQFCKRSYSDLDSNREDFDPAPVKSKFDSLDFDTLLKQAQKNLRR

SETD1B = target: T10, SETD1B (Homo sapiens, UniProt Q9UPS6)
T10 sequence: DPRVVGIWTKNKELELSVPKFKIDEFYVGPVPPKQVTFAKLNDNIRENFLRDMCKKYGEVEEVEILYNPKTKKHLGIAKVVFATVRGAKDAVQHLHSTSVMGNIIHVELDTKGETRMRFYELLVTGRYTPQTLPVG

RBM33 = target: T11, RBM33 (Homo sapiens, UniProt Q96EV2)
T11 sequence: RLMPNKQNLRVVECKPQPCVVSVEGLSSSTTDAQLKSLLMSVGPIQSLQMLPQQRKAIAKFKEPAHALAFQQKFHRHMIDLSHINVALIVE

RNPS1 = target: T12, RNPS1 (Homo sapiens, UniProt Q15287)
T12 sequence: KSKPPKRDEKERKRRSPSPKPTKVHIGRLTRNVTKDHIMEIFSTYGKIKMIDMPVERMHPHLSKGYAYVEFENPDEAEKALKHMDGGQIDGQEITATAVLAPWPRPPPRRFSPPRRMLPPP

ZNF638 = target: T13, ZNF638 (Homo sapiens, UniProt Q14966)
T13 sequence: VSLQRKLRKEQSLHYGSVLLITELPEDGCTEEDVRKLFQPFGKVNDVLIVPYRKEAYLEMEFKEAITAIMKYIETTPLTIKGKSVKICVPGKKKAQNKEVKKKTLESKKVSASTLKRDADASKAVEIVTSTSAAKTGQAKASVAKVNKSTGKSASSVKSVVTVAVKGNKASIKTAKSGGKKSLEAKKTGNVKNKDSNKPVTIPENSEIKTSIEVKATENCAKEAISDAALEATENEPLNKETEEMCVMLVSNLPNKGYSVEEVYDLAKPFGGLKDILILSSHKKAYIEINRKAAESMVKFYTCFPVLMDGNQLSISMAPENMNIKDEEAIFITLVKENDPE

hnRNP E1(1-2) = hnRNP E1(1-2) (Homo sapiens, UniProt Q15365)
Chain of hnRNP E1(1-2) (Q15365 1-183): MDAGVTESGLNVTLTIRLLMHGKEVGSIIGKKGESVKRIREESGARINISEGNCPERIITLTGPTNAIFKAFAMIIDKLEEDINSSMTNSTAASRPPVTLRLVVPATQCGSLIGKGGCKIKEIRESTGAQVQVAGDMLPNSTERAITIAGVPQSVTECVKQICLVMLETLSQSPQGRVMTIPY

DDX9(2)/DHX9 = DDX9(2)/DHX9 (Homo sapiens, UniProt Q08211)
Chain of DDX9(2)/DHX9 (Q08211 161-271): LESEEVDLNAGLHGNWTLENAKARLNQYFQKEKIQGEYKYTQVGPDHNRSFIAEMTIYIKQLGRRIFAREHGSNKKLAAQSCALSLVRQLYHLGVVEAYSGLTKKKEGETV

PKR(1-2) = PKR(1-2) (Homo sapiens, UniProt P19525)
Chain of PKR(1-2) (P19525 1-186): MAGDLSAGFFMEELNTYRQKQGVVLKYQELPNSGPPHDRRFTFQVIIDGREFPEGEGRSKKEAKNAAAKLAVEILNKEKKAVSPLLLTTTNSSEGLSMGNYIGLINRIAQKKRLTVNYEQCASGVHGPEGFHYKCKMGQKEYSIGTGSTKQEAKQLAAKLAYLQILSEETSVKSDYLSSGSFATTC

ADAR(3) = target: T14, ADAR(3) (Homo sapiens, UniProt P55265)
T14 sequence: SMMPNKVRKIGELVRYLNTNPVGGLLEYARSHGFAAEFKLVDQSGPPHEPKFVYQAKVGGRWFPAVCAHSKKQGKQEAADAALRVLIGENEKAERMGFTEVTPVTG

DDX9(1)/DHX9 = DDX9(1)/DHX9 (Homo sapiens, UniProt Q08211)
Chain of DDX9(1)/DHX9 (Q08211 1-89): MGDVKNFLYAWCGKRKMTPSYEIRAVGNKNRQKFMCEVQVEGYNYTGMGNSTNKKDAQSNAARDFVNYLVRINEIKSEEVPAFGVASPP

UAGCUUAUCAGACUGAUGUUGA
binding signal (RBM26(1)): 31 ± 1.68 fluorescence intensity | binding signal (TIA1): 631 ± 33.9 fluorescence intensity | binding signal (ADAR(2)): 23.2 ± 3.02 fluorescence intensity | binding signal (TIAL1): 684 ± 18.7 fluorescence intensity | binding signal (RBMY1A1 / RBMY1B): 602 ± 35.9 fluorescence intensity | binding signal (SHARP(1)): 32 ± 6.87 fluorescence intensity | binding signal (RBMX2): 21.4 ± 3.97 fluorescence intensity | binding signal (RDM1): 21.8 ± 0.523 fluorescence intensity | binding signal (SHARP(2-4)): 705 ± 41.5 fluorescence intensity | binding signal (SRSF10): 33.4 ± 2.35 fluorescence intensity

UGAGGUAGUAGGUUGUAUAGUU
binding signal (PPRC1): 24.9 ± 1.13 fluorescence intensity | binding signal (RBM26(1)): 395 ± 44.7 fluorescence intensity | binding signal (TIA1): 584.8 ± 5.47 fluorescence intensity | binding signal (SETD1B): 21.4 ± 1.84 fluorescence intensity | binding signal (ADAR(2)): 21.92 ± 0.0141 fluorescence intensity | binding signal (RBM33): 24.2 ± 0.735 fluorescence intensity | binding signal (TIAL1): 437 ± 10.1 fluorescence intensity | binding signal (RNPS1): 45.1 ± 1.35 fluorescence intensity | binding signal (RBMY1A1 / RBMY1B): 754 ± 30.5 fluorescence intensity | binding signal (SHARP(1)): 63 ± 1.09 fluorescence intensity | binding signal (RBMX2): 34.7 ± 8.67 fluorescence intensity | binding signal (RDM1): 46.4 ± 1.9 fluorescence intensity | binding signal (SHARP(2-4)): 138 ± 34.1 fluorescence intensity | binding signal (SRSF10): 91 ± 3.12 fluorescence intensity

CAGUGCAAUGAUGAAAGGGCAU
binding signal (PPRC1): 43 ± 4.72 fluorescence intensity | binding signal (RBM26(1)): 478 ± 6.75 fluorescence intensity | binding signal (ZNF638): 33.6 ± 1.92 fluorescence intensity | binding signal (TIA1): 537.8 ± 3.27 fluorescence intensity | binding signal (ADAR(2)): 22 ± 1.29 fluorescence intensity | binding signal (RBM33): 26.1 ± 1.95 fluorescence intensity | binding signal (hnRNP E1(1-2)): 26.8 ± 0.919 fluorescence intensity | binding signal (TIAL1): 523 ± 28 fluorescence intensity | binding signal (RNPS1): 160 ± 25.6 fluorescence intensity | binding signal (RBMY1A1 / RBMY1B): 1153 ± 5.4 fluorescence intensity | binding signal (SHARP(1)): 1723 ± 15.7 fluorescence intensity | binding signal (RBMX2): 29.6 ± 4.16 fluorescence intensity | binding signal (RDM1): 185 ± 14.8 fluorescence intensity | binding signal (SHARP(2-4)): 630 ± 20.1 fluorescence intensity | binding signal (SRSF10): 865.4 ± 6.43 fluorescence intensity | binding signal (DDX9(2)/DHX9): 26 ± 1.37 fluorescence intensity

UGAGGUAGUAGGUUGUAUGGUU
binding signal (PPRC1): 134 ± 3.36 fluorescence intensity | binding signal (RBM26(1)): 1460 ± 57.5 fluorescence intensity | binding signal (ZNF638): 38.3 ± 1.35 fluorescence intensity | binding signal (PKR(1-2)): 28.7 ± 2.65 fluorescence intensity | binding signal (TIA1): 1030 ± 40.8 fluorescence intensity | binding signal (ADAR(3)): 30.3 ± 3.34 fluorescence intensity | binding signal (DDX9(1)/DHX9): 49.7 ± 9.25 fluorescence intensity | binding signal (SETD1B): 22.4 ± 0.396 fluorescence intensity | binding signal (ADAR(2)): 22.7 ± 0.559 fluorescence intensity | binding signal (RBM33): 40.1 ± 0.601 fluorescence intensity | binding signal (hnRNP E1(1-2)): 26.7 ± 0.438 fluorescence intensity | binding signal (TIAL1): 789 ± 12.4 fluorescence intensity | binding signal (RNPS1): 294 ± 40.2 fluorescence intensity | binding signal (RBMY1A1 / RBMY1B): 1403 ± 13.2 fluorescence intensity | binding signal (SHARP(1)): 702.32 ± 0.332 fluorescence intensity | binding signal (RBMX2): 69.6 ± 0.757 fluorescence intensity | binding signal (RDM1): 232 ± 12 fluorescence intensity | binding signal (SHARP(2-4)): 710 ± 31.7 fluorescence intensity | binding signal (SRSF10): 375 ± 21.5 fluorescence intensity | binding signal (DDX9(2)/DHX9): 44.6 ± 4.16 fluorescence intensity

AGAGGUAGUAGGUUGCAUAGUU
binding signal (PPRC1): 97 ± 3.22 fluorescence intensity | binding signal (RBM26(1)): 1530 ± 59.8 fluorescence intensity | binding signal (ZNF638): 29.21 ± 0.262 fluorescence intensity | binding signal (PKR(1-2)): 24.8 ± 1.68 fluorescence intensity | binding signal (TIA1): 1240 ± 50.7 fluorescence intensity | binding signal (ADAR(3)): 24.2 ± 0.771 fluorescence intensity | binding signal (DDX9(1)/DHX9): 29.6 ± 4.33 fluorescence intensity | binding signal (SETD1B): 20.2 ± 1.15 fluorescence intensity | binding signal (ADAR(2)): 23.9 ± 0.346 fluorescence intensity | binding signal (RBM33): 28.3 ± 2.28 fluorescence intensity | binding signal (hnRNP E1(1-2)): 27.4 ± 2.06 fluorescence intensity | binding signal (TIAL1): 1020 ± 13.1 fluorescence intensity | binding signal (RNPS1): 183 ± 12.6 fluorescence intensity | binding signal (RBMY1A1 / RBMY1B): 2000 ± 49 fluorescence intensity | binding signal (SHARP(1)): 423 ± 5.21 fluorescence intensity | binding signal (RBMX2): 65.8 ± 17.9 fluorescence intensity | binding signal (RDM1): 230 ± 20.4 fluorescence intensity | binding signal (SHARP(2-4)): 711 ± 17.9 fluorescence intensity | binding signal (SRSF10): 422 ± 31.8 fluorescence intensity | binding signal (DDX9(2)/DHX9): 33 ± 2.41 fluorescence intensity

UGAGGUAGUAGGUUGUGUGGUU
binding signal (PPRC1): 155 ± 53.3 fluorescence intensity | binding signal (RBM26(1)): 1560 ± 215 fluorescence intensity | binding signal (ZNF638): 57.9 ± 2.93 fluorescence intensity | binding signal (PKR(1-2)): 53.5 ± 3.56 fluorescence intensity | binding signal (TIA1): 871 ± 40.8 fluorescence intensity | binding signal (ADAR(3)): 31.8 ± 4.56 fluorescence intensity | binding signal (DDX9(1)/DHX9): 68.5 ± 11.3 fluorescence intensity | binding signal (SETD1B): 24.2 ± 1.14 fluorescence intensity | binding signal (ADAR(2)): 22.6 ± 1.85 fluorescence intensity | binding signal (RBM33): 32.8 ± 1.94 fluorescence intensity | binding signal (hnRNP E1(1-2)): 34.9 ± 2.48 fluorescence intensity | binding signal (TIAL1): 740 ± 11.2 fluorescence intensity | binding signal (RNPS1): 565 ± 18.8 fluorescence intensity | binding signal (RBMY1A1 / RBMY1B): 1360 ± 32 fluorescence intensity | binding signal (SHARP(1)): 1119.4 ± 0.849 fluorescence intensity | binding signal (RBMX2): 111 ± 6.68 fluorescence intensity | binding signal (RDM1): 427 ± 12.9 fluorescence intensity | binding signal (SHARP(2-4)): 1000 ± 18.8 fluorescence intensity | binding signal (SRSF10): 467 ± 36.1 fluorescence intensity | binding signal (DDX9(2)/DHX9): 53.91 ± 0.134 fluorescence intensity
